Menin-MLL FL inh – menin-MLL binding inhibition, fluorescein peptide; Fluorescence polarization, fluorescein-MLL peptide displacement from menin; FP activity change, % at 61.4 µM; 290,000 tested, under 10 active; active = well fitted curve in the direction sought with a large enough effect in the polarisation, not every such curve was filed as active; inconclusive = small, poorly fitted or top-dose-only effect, or effect the other way, or a change in a side signal; inactive = no such curve, though single readings can be large or run the other way; the % refers to the polarisation; also: % of control where 0% means no effect
Menin-MLL TR inh – inhibitors of human menin-MLL interaction, mutant MLL peptide; Potency, µM (top dose mostly 61.6 µM), inactives show top-dose FP activity change, negative = inhibition, usual class: inhibitors; O00255; Menin + Texas Red MLL mutant peptide, fluorescence polarization; hit rate 0.23% among 270,000; active = well fitted inhibition curve with a large enough effect in the polarisation, with a control signal flat, not every such curve was filed as active; inconclusive = small, poorly fitted or top-dose-only effect, or effect the other way, or a change in a side signal; inactive = no such curve, though single readings can be large or run the other way; the % refers to the polarisation; also: potency is read from the fitted curve at half-maximal effect; % of control where 0% means no effect
ERG Ets-DNA blk – ERG Ets/DNA interaction inhibition. P11308. fluorescence polarization, His-ERG Ets domain / labelled DNA. Potency, µM (doses to about 76.9 µM), for inactives: at the highest dose FP activity, negative = inhibition, most hits filed as inhibitors. hit rate 0.028% among 370,000. AID 624246; active = well fitted inhibition curve with a large enough effect in the polarisation, with a control signal flat; inconclusive = small, poorly fitted or top-dose-only effect, or effect the other way, or a change in a side signal; inactive = no such curve, though single readings can be large or run the other way; the % refers to the polarisation;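 also: polarization taken with two DNA probes labelled with fluorescein and Texas red; potency is read from the fitted curve at half-maximal effect; % of control where 0% means no effect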
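His-tagged ERG Ets domain (1 uM in the protein solution; 300mM KCl, 50mM Tris-HCl, 1mM EDTA, 1mM DTT, pH 7.5) received compound, then a probe mix of 5 nM fluorescein-DNA and 100nM Texas-615-DNA. Fluorescence polarization was read for both dyes.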
MLL CXXC-DNA inh – inhibitors of human MLL CXXC domain-DNA interaction. Q03164. MLL-CXXC / FITC-HOXA9 DNA fluorescence polarization. Potency, µM (highest dose often 115 µM), for inactives: at the top dose activity change, negative = inhibition, hits mostly inhibitors. hit rate 0.037% among 290,000. AID 2662; active = well fitted inhibition curve with a large enough effect in the polarisation, with a control signal flat, not every such curve was filed as active; inconclusive = small, poorly fitted or top-dose-only effect, or effect the other way, or a change in a side signal; inactive = no such curve, though single readings can be large or run the other way; the % refers to the polarisation; also: potency is read from the fitted curve at half-maximal effect
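Fluorescence polarization: 7 uM MLL-CXXC (stock) preincubated 5 min with compounds, then 50 nM fluorescein-HOX-A9 DNA (stock) added; 30 min ambient. Buffer 50 mM Tris-HCl pH 7.5, 50 mM NaCl, 1 mM DTT, 0.05% BSA.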
RGS12 GoLoco inh – blocks human Gai1 binding to RGS12 GoLoco peptide, red readout. P63096. Gai1:RGS12 GoLoco peptide FP, rhodamine, 10 min. Potency, µM (highest dose often 61.6 µM), without a hit: top-dose activity, negative = inhibition, actives largely listed as inhibitors. hit rate 0.44% among 230,000. AID 880; active = well fitted inhibition curve with a large enough effect, not every such curve was filed as active; inactive = no such curve, though single readings can be large or run the other way; also: potency is read from the fitted curve at half-maximal effect; % is scaled to controls: 0 for no effect and ±100 for the full control effect; nearly all actives have a fitted effect of over 30% in size
Active calls of the source: *; ? = inconclusive; nt = no result given; ! = a repeat was not active; [ ] = dose if it differs, or a comment. The full list was thinned out, with hits kept by preference.

SMILES | Menin-MLL FL inh | Menin-MLL TR inh | ERG Ets-DNA blk | MLL CXXC-DNA inh | RGS12 GoLoco inh
CCc1oc(C(=O)O)cc1CN(CC)CC | 2 | -22% | -4% | 1% | 8%
CCCCN=Cc1c(C)[nH]n(-c2ccccc2)c1=S | 1 | 9% | -1% | -3% | -19%
CCCC(=Nc1ccccc1)C1=C(O)C(C(=O)OC)C(C)(C)CC1=O (centres undefined) | 8 | -2% | nt | 5% | -11%
CCOC(=O)COc1cc(C)c(Cl)cc1C(=O)c1ccn2nc(-c3ccc(OC)cc3)cc2n1 | nt | nt | -1% | nt | nt
COc1ccc(N2CCN(C(=O)c3cccnc3)CC2)c([N+](=O)[O-])c1 | -3 | -22% | 10% | ? | 20µM*
CCC(=Nc1ccc(N)cc1)C1=C(O)C(C(=O)OC)C(C)(C)CC1=O (centres undefined) | ? | 32µM* | nt | 3% | nt
COc1ccc2[nH]c(O)c(N=O)c2c1 | 7 | -6% | -9% | 16% | 16µM*
Cc1ccc(C)c(-c2ccc(=O)n(C(C)C(=O)Nc3ccccc3C(F)(F)F)n2)c1 (centres undefined) | nt | nt | -6% | nt | nt
O=C(NCCN1CCN(c2cccc(Cl)c2)CC1)C1COc2ccccc2C1 (centres undefined) | nt | nt | 2% | nt | nt
COC(=O)C1=C(CS(=O)(=O)c2ccc(C)cc2C)NC(=O)NC1c1ccc(C)cc1 (centres undefined) | nt | nt | -7% | nt | nt
O=C1c2ccccc2C(=O)c2c(NCCCN(CCO)CCO)cccc21 | -2 | ? | 27% | -12% | 111%
CCN(CC)Cc1cc(O)c(CN(CC)CC)cc1O | ? | -21% | -9% | ? | 7.9µM*
COc1ccc(NC(=O)C2CCCN2S(=O)(=O)c2ccc3c(c2)CCCC(=O)N3)cc1Cl (centres undefined) | nt | nt | -4% | nt | nt
Cc1c2cnn(-c3ccccc3)c(=O)c2c(C)n1CCCC(=O)Nc1ccc(F)cc1F | nt | nt | 1% | nt | nt
COc1ccc(N(CC(O)Cn2c3ccccc3c3ccccc32)S(=O)(=O)c2ccccc2)cc1 (centres undefined) | -2 | 25µM* | -3% | 28% | 4%
CNC(=O)c1cc2cc(OC)ccc2oc1=O | -6 | 0% | -1% | -2% | -6%
FC(F)(F)c1nc2cc3nc4ccccc4[nH]c3cc2n1 | ? | nt | ? | -23% | 16µM*
N=C1SC(c2ccccc2)C(=O)N1c1ncc(Cc2ccccc2Cl)s1 (centres undefined) | 6 | 14µM* | -3% | 13% | -5%
COc1ccc(NC(=O)Cc2csc(COc3cccc(C)c3)n2)cc1OC | nt | nt | -2% | nt | nt
O=C(O)C1Nc2c(O)cc(Cl)c([N+](=O)[O-])c2C2C=CCC12 (centres undefined) | ? | ? | 9% | -21% | 10µM*
O=C(c1cc2cc(Cl)ccc2[nH]1)N1CCN(c2ccc(F)cc2)CC1 | -2 | -1% | -6% | 22% | nt
O=C1N(Cc2cccnc2)C[C@@H]2C[C@@H](c3ccccc3C(F)(F)F)N3CCC[C@@]123 | 3 | nt | 32µM* | -2% | -7%
CCOCN(C(=O)Cn1cnc2cc(C)c(C)cc21)c1c(C)cccc1CC | nt | nt | 0% | nt | nt
COc1cccc(N2CC(NC(=O)CCCc3ccccc3)CC2=O)c1 (centres undefined) | nt | nt | 10% | nt | nt
FC(F)Sc1ccc(NC(=S)NC(c2ccccc2)c2ccccc2)cc1 | -1 | 16µM* | 7% | 7% | 1%
SMILES | Menin-MLL FL inh | Menin-MLL TR inh | ERG Ets-DNA blk | MLL CXXC-DNA inh | RGS12 GoLoco inh
COc1ccc(N2CCN(CC(O)COc3ccc(F)cc3)CC2)cc1 (centres undefined) | -17 | 20µM* | 17% | -4% | nt
Cc1[nH]c(=O)cc2ccccc12 | 4 | 16% | -1% | 0% | 8.9µM*
O=C(O)c1ccc2c3c(ncnc13)-c1ccccc1C2=O | ? | -24% | -8% | -26% | 18µM*
O=C(Cn1nc(-c2ccccc2)c2cnc3ccccc3c21)Nc1ccccc1 | nt | nt | -6% | nt | nt
CCOc1ccc(C(=O)Nc2ccc(C(=O)OCc3cc(=O)n4c(C)csc4n3)cc2)cc1 | nt | nt | -2% | nt | nt
O=C(O)c1ccccc1-c1c2ccc(=O)cc-2oc2cc(O)ccc12 | ? | ? | nt | ? | 0.4µM*
Cn1c(=O)c(C#N)c(-c2ccc(F)cc2)c2cc(C(=O)c3cc(Cl)cc(Cl)c3O)cnc21 | 4 | nt | -6% | 20% | 16%
CN(CC(=O)Nc1ccc(Cl)c(C(F)(F)F)c1)C(=O)Cn1cc([N+](=O)[O-])ccc1=O | nt | nt | 25µM* | nt | nt
COc1ccccc1-n1c(=O)c(C#N)c(-c2ccc([N+](=O)[O-])cc2)c2cc(C(=O)c3cc(F)ccc3O)cnc21 | 6 | ? | 11µM* | -4% | 9%
O=C(Nc1ccccc1F)c1nc(S(=O)(=O)Cc2ccccc2F)ncc1Cl | nt | nt | -2% | nt | nt
O=C(Nc1nnc(S(=O)(=O)N2CCCc3ccccc32)s1)c1cccc(Cl)c1 | nt | nt | 4% | nt | nt
O=C1c2ccccc2C(=O)c2c(NC(=O)c3ccc4c5c(ncnc35)-c3ccccc3C4=O)cccc21 | nt | nt | nt | nt | 2%[14.2 µM]
CC1(C)Oc2ccc3ccc(=O)oc3c2/C(=C/N)C1=O | -1 | -7% | -3% | 1% | 6%
Cc1ccc(-n2c(=O)c3oc4ccccc4c3n(Cc3ccccc3)c2=O)cc1C | nt | nt | -1% | nt | nt
O=C1c2ccccc2C(=O)c2c(O)c(O)cc(O)c21 | ? | ? | 71% | nt | 7%
CCCS(=O)(=O)Nc1cc2c(cc1NCc1ccccc1)n(C)c(=O)n2C | nt | nt | -8% | nt | nt
O=C(O)c1cc(O)c2c(c1)[C@H]([C@H]1c3cc(C(=O)O)cc(O)c3C(=O)c3c(O[C@@H]4OC(CO)C(O)C(O)C4O)cccc31)c1cccc(O[C@@H]3OC(CO)C(O)C(O)C3O)c1C2=O (some centres undefined) | ? | ? | nt | 3% | 7.9µM*
COc1cccc(CNC(=O)CN2C(=O)CCn3nc(-c4cn(C)c5ccccc45)cc32)c1OC | nt | nt | -5% | nt | nt
COc1ccc(N2CCN(CC(O)COC(c3ccc(F)cc3)c3ccc(F)cc3)CC2)cc1 (centres undefined) | -14 | 18µM* | 13% | 24% | nt
O=C(Nc1ccc(O)cc1)C1CC=CCC1 (centres undefined) | -1 | ? | ? | 4% | 25µM*
CC1(C)CC(N2CCCC2)=CC(=[N+]2CCCC2)C1 | 3 | 7% | -4% | -2% | 2µM*
COc1cc(/C=C2/SC(=O)NC2=O)ccc1OCc1ccccc1 | -6 | ? | 12% | ? | nt
FC(F)Sc1ccc(NC(=S)NCc2ccccc2)cc1 | 2 | ? | -3% | -1% | 2%

Screening data deposited in PubChem BioAssay by National Center for Advancing Translational Sciences (NCATS).
